The values below come from PubChem BioAssay (NCI).

The panel holds about 83,000 compounds, 20% with a hit somewhere; the sample as a whole holds those more often.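 A percent growth of 40 corresponds to 60% growth inhibition; 0 means no net growth; -100 means all cells died. Active threshold: below 10.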 Unmarked numbers belong to inactive results. The source made the active and inactive calls.

Holding throughout (experiment): NCI-60 one-dose screen, 48 h (100 = growth as untreated, 0 = no growth, -100 = all killed)
For one experiment, the system named is 786-0 renal. The note with it: 10 µM.
Another experiment deals with K-562 leukemia. Conditions: 10 µM.
Another experiment has as its system MALME-3M melanoma. Conditions: 10 µM.
For a further experiment, the system named is RXF 393 renal. Conditions: 10 µM.
The subject of a further experiment is EKVX NSCLC. The note with it: 10 µM.
For a further experiment, the system named is SN12C renal. Conditions: 10 µM.
The subject of another experiment is UO-31 renal. Conditions: 10 µM.
The test system of a further experiment is TK-10 renal. Conditions: 10 µM.
The next experiment deals with ACHN renal. Conditions: 10 µM.
For the next experiment, the system named is CAKI-1 renal. The note with it: 10 µM.
The next experiment relates to OVCAR-8 ovarian. Conditions: 10 µM.
Another experiment concerns OVCAR-5 ovarian. Conditions: 10 µM.
Another experiment relates to OVCAR-4 ovarian. Conditions: 10 µM.
Another experiment concerns SK-OV-3 ovarian. Conditions: 10 µM.
The next experiment deals with OVCAR-3 ovarian. The note with it: 10 µM.
Another experiment relates to NCI/ADR-RES ovarian. The note with it: 10 µM.
The subject of a further experiment is BT-549 breast. Conditions: 10 µM.
The test system of another experiment is MCF7 breast. The note with it: 10 µM.
The test system of another experiment is MDA-MB-468 breast. Conditions: 10 µM unless noted.
In another experiment the test system is CCRF-CEM leukemia. The note with it: 10 µM.

`CC(=C\C(=O)Oc1ccc2c3c1OC1C(O)CCC4(O)C(C2)N(CC2CCC2)CCC314)/C=C1\CCCc2ccccc21` (configuration not stated): the growth in the experiment with 786-0 renal was 45.1%; with K-562 leukemia it was 19.7%; in the experiment with MALME-3M melanoma, 34.6%; in the experiment on RXF 393 renal it was 37.7%; in the experiment with EKVX NSCLC it was 49.7%; in the experiment with SN12C renal, 60.9%. Further, the growth in the experiment with UO-31 renal was 33.8%; with TK-10 renal it was 65.2%; with ACHN renal, 84.9%; in the experiment on CAKI-1 renal, 41.7%; in the experiment with OVCAR-8 ovarian, 76.9%; with OVCAR-5 ovarian, 72.1%. Besides, the growth in the experiment on OVCAR-4 ovarian is 55.6%; with SK-OV-3 ovarian, 80.9%; with OVCAR-3 ovarian, 77.2%; with NCI/ADR-RES ovarian, 63.8%; in the experiment on BT-549 breast, 58.7%; with MCF7 breast, 35.3%. The growth with MDA-MB-468 breast is -15.4% (active).

On to `C[C@H]1[C@H](OC(=O)CCC(=O)Nc2cnccn2)O[C@@H]2OC3(C)CC[C@H]4[C@H](C)CC[C@@H]1[C@@]24OO3`, for which the growth in the experiment on 786-0 renal is 53.6%; with K-562 leukemia, 14.9%; in the experiment with MALME-3M melanoma, 27.5%; in the experiment on RXF 393 renal, 49%; in the experiment with EKVX NSCLC, 38.4%; with SN12C renal, 45.3%. In addition, the growth in the experiment with UO-31 renal was 11%; in the experiment with TK-10 renal, 42.2%; with ACHN renal, 25.4%; in the experiment with CAKI-1 renal it was 42.8%; in the experiment on CCRF-CEM leukemia, 35.4%; in the experiment with OVCAR-8 ovarian, 20.7%. The growth in the experiment with OVCAR-5 ovarian is 35.2%; with OVCAR-4 ovarian, 44.1%; in the experiment on SK-OV-3 ovarian it was 77.4%; with OVCAR-3 ovarian, 34.6%; in the experiment on NCI/ADR-RES ovarian, 19.1%; with BT-549 breast, 24%. For the same compound, the growth in the experiment with MCF7 breast was 24.4%; in the experiment with MDA-MB-468 breast it was 50.7%.

For the compound `O=C(/C=C/c1ccccc1Cl)c1nc2ccccc2n1Cc1ccc(F)cc1`, the growth in the experiment on 786-0 renal is -95.3% (active); in the experiment on K-562 leukemia it was -25.9% (active); with MALME-3M melanoma, -80% (active); in the experiment on RXF 393 renal, -97.8% (active); in the experiment with EKVX NSCLC, -91.6% (active); in the experiment with SN12C renal it was -89.4% (active). Further, the growth in the experiment on UO-31 renal is -99.6% (active); in the experiment on TK-10 renal, -44.2% (active); with ACHN renal, -88% (active); with CAKI-1 renal, -40.5% (active); in the experiment on CCRF-CEM leukemia it was -25.4% (active); with OVCAR-8 ovarian it was -66.1% (active). The growth in the experiment with OVCAR-5 ovarian was -66.3% (active); in the experiment on OVCAR-4 ovarian it was 4.42% (active); in the experiment with SK-OV-3 ovarian, 8.31% (active); in the experiment with OVCAR-3 ovarian, -50.8% (active); in the experiment with NCI/ADR-RES ovarian it was -56% (active); in the experiment on BT-549 breast it was -92.2% (active). In addition, the values for the growth in the experiment with MCF7 breast and with MDA-MB-468 breast were -59.3% (active) and -94.1% (active), respectively.

For `COC(=O)C[C@](O)(CCC(C)C)C(=O)O[C@@H]1C(OC)=C[C@]23CCCN2CCc2cc4c(cc2[C@H]13)OCO4`, the growth in the experiment with 786-0 renal is -46.8% (active); with K-562 leukemia, 1.57% (active); in the experiment on MALME-3M melanoma it was -90.9% (active); in the experiment on RXF 393 renal, -89.6% (active); in the experiment with EKVX NSCLC, -23.9% (active); with SN12C renal it was -26.7% (active). The growth with TK-10 renal was -23.8% (active); with ACHN renal it was -25.1% (active); with CAKI-1 renal, -13.1% (active); in the experiment with CCRF-CEM leukemia, -12% (active); in the experiment on OVCAR-8 ovarian, -62.9% (active); in the experiment on OVCAR-5 ovarian, -35.9% (active). Further, the growth with OVCAR-4 ovarian is -42.4% (active); in the experiment on SK-OV-3 ovarian, -25.6% (active); with OVCAR-3 ovarian it was -26.9% (active); in the experiment on NCI/ADR-RES ovarian it was -29.7% (active); with BT-549 breast, -42% (active); in the experiment with MCF7 breast, -19.4% (active). Moreover, the growth in the experiment with MDA-MB-468 breast was -83.8% (active).

As for `C=CC[Se]C(=O)c1cncc(C(=O)[Se]CC=C)c1`, the growth was -97.3% (active) with 786-0 renal; -15.7% (active) with K-562 leukemia; -67% (active) in the experiment on MALME-3M melanoma; -91.9% (active) in the experiment with RXF 393 renal; -97.9% (active) in the experiment on EKVX NSCLC; -95.6% (active) in the experiment with SN12C renal. Further, the growth in the experiment on UO-31 renal is -98.4% (active); in the experiment on TK-10 renal it was -20.3% (active); in the experiment with ACHN renal, -12.9% (active); in the experiment with CAKI-1 renal, -8.92% (active); with CCRF-CEM leukemia, -39.9% (active); in the experiment on OVCAR-8 ovarian it was -87.3% (active). For the same compound, the growth in the experiment on OVCAR-5 ovarian is -86.6% (active); in the experiment on OVCAR-4 ovarian it was -62.8% (active); with SK-OV-3 ovarian, -92.2% (active); with OVCAR-3 ovarian, -89.5% (active); with NCI/ADR-RES ovarian it was -70.2% (active); with BT-549 breast it was -94.9% (active). In addition, the growth was -42.7% (active) with MCF7 breast and -85.2% (active) in the experiment with MDA-MB-468 breast.

As to `COCCOCCOCCOc1ccc(-n2cc(CCCN(CCNc3ccnc4cc(Cl)ccc34)C(=O)CCC(=O)O[C@@H]3O[C@@H]4OC5(C)CC[C@H]6[C@H](C)CC[C@@H]([C@H]3C)[C@@]46OO5)nn2)cc1`, the growth was 47% in the experiment on 786-0 renal; 17.2% in the experiment with K-562 leukemia; -61.2% (active) in the experiment with MALME-3M melanoma; 33.6% in the experiment with RXF 393 renal; 53.5% in the experiment on EKVX NSCLC; 52.2% in the experiment on SN12C renal. Further, the growth in the experiment on UO-31 renal was 16.4%; with TK-10 renal it was 52.5%; in the experiment on ACHN renal, 47.1%; in the experiment with CAKI-1 renal, 39.7%; in the experiment on CCRF-CEM leukemia, 26.4%; with OVCAR-8 ovarian it was 20.9%. Also, the growth is 52.2% in the experiment on OVCAR-5 ovarian; 45.7% in the experiment with OVCAR-4 ovarian; 76.1% in the experiment with SK-OV-3 ovarian; 35.3% in the experiment on OVCAR-3 ovarian; 26.8% with NCI/ADR-RES ovarian; 4.88% (active) in the experiment on BT-549 breast. For the same compound, the values for the growth in the experiment on MCF7 breast and with MDA-MB-468 breast were 22.2% and 44.9%, respectively.

As to `Cc1c2oc3c(C)ccc(C(=O)N[C@@H]4C(=O)N[C@H](C(C)C)C(=O)N5CCC[C@H]5C(=O)N(C)CC(=O)N(C)[C@@H](C(C)C)C(=O)OC4C)c3nc-2c(C(=O)N[C@@H]2C(=O)N[C@H](C(C)C)C(=O)N3CC(=O)C[C@H]3C(=O)N(C)CC(=O)N(C)[C@@H](C(C)C)C(=O)OC2C)c(N)c1=O` (some centres not stated), the growth is 19% in the experiment with 786-0 renal; -14.5% (active) in the experiment on MALME-3M melanoma; -78.8% (active) in the experiment on RXF 393 renal; -12.5% (active) in the experiment with EKVX NSCLC; 6.6% (active) in the experiment on SN12C renal; 3.68% (active) with UO-31 renal. For the same compound, the growth in the experiment with TK-10 renal was 5.82% (active); in the experiment on ACHN renal, 2.84% (active); with CAKI-1 renal, 8.23% (active); with CCRF-CEM leukemia, 2.91% (active); in the experiment on OVCAR-8 ovarian it was 0.349% (active); in the experiment on OVCAR-5 ovarian, 5.55% (active). Also, the growth in the experiment with OVCAR-4 ovarian was 21%; in the experiment with SK-OV-3 ovarian it was 7.97% (active); with OVCAR-3 ovarian, 6.77% (active); in the experiment on NCI/ADR-RES ovarian, 4.49% (active); with BT-549 breast, -9.76% (active); in the experiment with MCF7 breast, 1.42% (active). The growth in the experiment on MDA-MB-468 breast was -37.7% (active).
